Data as given in PubChem BioAssay AID1159580 (chemical genetic matrix, 2015).
Screen size: about 5,500 compounds; about 2,000 (36%) were called active. Another 18% or so got no clear call; they are omitted. No stated cut-off is given here; in the data, active means normalized growth mostly below about 0.91 (no sharp cut-off); inconclusive means no clear call, values can overlap the other calls; inactive means mostly above about 0.92. Some of the results follow.

Assay: chemical genetic growth profiling, strain panel (AID 1159580);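 further: tested at 20 µM; growth read once vehicle control cultures reached saturation at 30 °C; 1 = growth at the plate median or of vehicle wells; lower values mean less growth of the strain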
Conditions: S. cerevisiae deletion strains, growth OD

Measured: normalized growth

CC(=O)Oc1ccc(Cl)c2cccnc12
active: locus YAL013W, strain DEP1, active compounds read low 0.0553 | locus YAL021C, strain ccr4, active compounds read low 0.069 | locus YAL026C, strain drs2, active compounds read low 0.0608 | locus YAL030W, strain snc1, active compounds read low 0.0564 | locus YBL061C, strain skt5, active compounds read low 0.0591 | locus YBR009C, strain hhf1, active compounds read low 0.0605 | locus YBR021W, strain FUR4, active compounds read low 0.0898 | locus YBR023C, strain chs3, active compounds read low 0.0596 | locus YBR171W, strain sec66, active compounds read low 0.0822 | locus YBR229C, strain ROT2, active compounds read low 0.0477 | locus YBR231C, strain swc5, active compounds read low 0.0648 | locus YBR279W, strain paf1, active compounds read low 0.0603 | locus YCL011C, strain gbp2, active compounds read low 0.0571 | locus YCL016C, strain dcc1, active compounds read low 0.0644 | locus YCL029C, strain bik1, active compounds read low 0.0625 | locus YCL069W, strain vba3, active compounds read low 0.0622 | locus YCR088W, strain abp1, active compounds read low 0.0643 | locus YDL005C, strain med2, active compounds read low 0.0757 | locus YDL035C, strain GPR1, active compounds read low 0.0496 | locus YDL040C, strain nat1, active compounds read low 0.0609 | locus YDL074C, strain BRE1, active compounds read low 0.0748 | locus YDL101C, strain DUN1, active compounds read low 0.0607 | locus YDL134C, strain PPH21, active compounds read low 0.0511 | locus YDL185W, strain tfp1, active compounds read low 0.0604 | locus YDL192W, strain arf1, active compounds read low 0.0619 | locus YDR001C, strain nth1, active compounds read low 0.064 | locus YDR069C, strain doa4, active compounds read low 0.0614 | locus YDR101C, strain arx1, active compounds read low 0.0604 | locus YDR137W, strain rgp1, active compounds read low 0.0888 | locus YDR150W, strain NUM1, active compounds read low 0.0581 | locus YDR159W, strain sac3, active compounds read low 0.0841 | locus YDR162C, strain NBP2, active compounds read low 0.0464 | locus YDR195W, strain ref2 0.118 | locus YDR297W, strain sur2, active compounds read low 0.0582 | locus YDR318W, strain mcm21, active compounds read low 0.064 | locus YDR334W, strain swr1, active compounds read low 0.0646 | locus YDR335W, strain msn5, active compounds read low 0.0695 | locus YDR388W, active compounds read low 0.0563 | locus YDR392W, strain spt3, active compounds read low 0.0734 | locus YDR502C, strain sam2, active compounds read low 0.0661 | locus YEL003W, strain gim4, active compounds read low 0.0532 | locus YEL037C, strain rad23, active compounds read low 0.0595 | locus YEL061C, strain CIN8 (second series), active compounds read low 0.0644 | locus YEL061C, strain CIN8, active compounds read low 0.0486 | locus YER015W, strain faa2, active compounds read low 0.0637 | locus YER016W, strain bim1, active compounds read low 0.0578 | locus YER110C, active compounds read low 0.0806 | locus YER111C, strain swi4, active compounds read low 0.076 | locus YER155C, strain BEM2 (second series), active compounds read low 0.094 | locus YER155C, strain BEM2, active compounds read low 0.0723 | locus YER167W, strain BCK2, active compounds read low 0.0497 | locus YFR010W, strain ubp6, active compounds read low 0.0687 | locus YGL078C, strain dbp3, active compounds read low 0.0682 | locus YGL086W, strain mad1, active compounds read low 0.0595 | locus YGL167C, strain pmr1, active compounds read low 0.0737 | locus YGL173C, strain kem1, active compounds read low 0.0684 | locus YGL227W, strain vid30, active compounds read low 0.0677 | locus YGL240W, strain doc1, active compounds read low 0.0722 | locus YGL248W, strain PDE1, active compounds read low 0.046 | locus YGL253W, strain hxk2, active compounds read low 0.0586 | locus YGR078C, strain PAC10, active compounds read low 0.0495 | locus YGR135W, strain pre9, active compounds read low 0.0649 | locus YGR252W, strain gcn5, active compounds read low 0.186 | locus YHR013C, strain ard1, active compounds read low 0.104 | locus YHR027C, strain rpn1, active compounds read low 0.0596 | locus YHR030C, strain SLT2, active compounds read low 0.0501 | locus YHR079C, strain IRE1 (second series), active compounds read low 0.0563 | locus YHR094C, strain hxt1, active compounds read low 0.0602 | locus YHR129C, strain ARP1, active compounds read low 0.056 | locus YHR142W, strain chs7, active compounds read low 0.0762 | locus YHR200W, strain rpn10, active compounds read low 0.0647 | locus YIL066C, strain RNR3, active compounds read low 0.0516 | locus YIL073C, strain SPO22, active compounds read low 0.118 | locus YIL125W, strain kgd1, active compounds read low 0.0601 | locus YIR030C, strain dcg1, active compounds read low 0.0565 | locus YJL092W, strain hpr5, active compounds read low 0.0615 | locus YJL095W, strain BCK1 (second series), active compounds read low 0.0566 | locus YJL095W, strain BCK1, active compounds read low 0.0546 | locus YJL115W, strain asf1, active compounds read low 0.0797 | locus YJL129C, strain trk1, active compounds read low 0.0818 | locus YJL134W, strain LCB3, active compounds read low 0.0495 | locus YJL154C, strain vps35, active compounds read low 0.0615 | locus YJL164C, strain tpk1, active compounds read low 0.0597 | locus YJL166W, strain qcr8, active compounds read low 0.0614 | locus YJL168C, strain set2, active compounds read low 0.062 | locus YJL187C, strain SWE1 (second series), active compounds read low 0.0475
